# In the library only some 2.4% were active in any assay of this set; here they are far more common.
# D2 ag-1 – human D2 receptor agonism in beta-arrestin assay; P14416; DiscoveRx PathHunter D2 beta-arrestin, luminescence, 90 min; 100% = 57 uM dopamine signal; activation, % (test concentration not listed); 0.084% of 360,000 active; AID 624465; in the data active means activation above about 40%; inconclusive means between about 15% and that limit
# Target sequence (P14416 whole entry, looked up): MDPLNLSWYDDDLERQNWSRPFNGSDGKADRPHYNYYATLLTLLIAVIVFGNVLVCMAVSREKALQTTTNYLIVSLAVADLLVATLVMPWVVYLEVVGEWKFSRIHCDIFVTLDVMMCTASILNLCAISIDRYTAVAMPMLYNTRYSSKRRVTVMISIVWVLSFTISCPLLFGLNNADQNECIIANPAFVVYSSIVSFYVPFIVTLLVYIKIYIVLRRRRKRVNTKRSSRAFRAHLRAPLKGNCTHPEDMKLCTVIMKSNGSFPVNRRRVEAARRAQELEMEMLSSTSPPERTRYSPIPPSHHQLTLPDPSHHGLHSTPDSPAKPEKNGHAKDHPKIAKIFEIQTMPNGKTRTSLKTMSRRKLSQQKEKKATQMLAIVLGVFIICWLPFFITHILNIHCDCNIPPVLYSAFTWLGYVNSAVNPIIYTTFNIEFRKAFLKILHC
#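 DiscoveRx PathHunter D2 beta-arrestin cells (2,100/well) attached overnight, then compound-stimulated 90 min at 37 C in HBSS/10 mM HEPES/0.1% Tween-20 buffer; beta-galactosidase complementation read by luminescence after 1 h at ambient temperature. Dopamine 57 uM final (EC100) as control.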
# D2 PAM-1 – positive allosteric modulators of human D2 dopamine receptor; DiscoveRx D2 beta-arrestin cells, luminescence, 90 min; 100% = 57 uM dopamine signal; AID 624464; 0.23% of 360,000 active; potentiation, % (test concentration not listed); P14416; in the data active means potentiation above about 50%; inconclusive means mostly about 30% to 49%
#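 PathHunter beta-arrestin assay in DiscoveRx D2 cells. Compounds were added with an EC20 of dopamine (50 nM final) for 90 min at 37 deg C. Luminescence was read 1 h after detection reagent, with 57 uM dopamine as the EC100 control.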
# D2 ag-2 – D2 dopamine receptor (human) agonism; HEK293 T-REx D2 cells, calcium flux agonist mode; activation, % at 2 µM; 0.53% of 340,000 active; AID 485358;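 active means activation over 3 SD above normal in the single-dose calcium agonist read, cut at about 30% in these data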; further: 0% is about no effect
#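 Tetracycline-induced HEK293 T-REx cells with force-coupled D2 receptor, plated overnight at 30 C, loaded with no-wash calcium dye. After a 10 s baseline, compound was pin-added and calcium flux read kinetically for 180 s; calcium rises flagged agonists.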
# D2 PAM-2 – D2 dopamine receptor (human) potentiation; 0.34% of 340,000 active; AID 485347; HEK293 T-REx D2, calcium flux, EC20 dopamine potentiation; P14416; potentiation, % at 10 µM;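 active means potentiation over 3 SD above the plate norm, cut at about 30% in these data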; further: 0% is about no effect
#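 Potentiation of an EC20 dopamine calcium response measured kinetically over 180 s, after a preceding 180 s compound-only read flagging agonists. Cells: inducible Hek293 Trex D2 line, 4000/well, cultured overnight at 30 C before dye loading.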
# D2 antagonist – D2 dopamine receptor (human) antagonism | AID 485344 | inhibition, % at 10 µM | HEK293 TREx D2 cells, calcium flux, dopamine EC80 | P14416 | 2% of 340,000 active; in the data active means inhibition above about 30%; inactive means below that, where a call was filed; further: 0% is about no effect
#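 Overnight-induced (tetracycline, 30 C) HEK293 T-REx cells carrying force-coupled D2 receive a no-wash calcium dye, then compound, then EC80 dopamine at 180 s; signals are read kinetically throughout.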
# * hit, by the source's call; ? = inconclusive; / = no result given.
SMILES,D2 ag-1,D2 PAM-1,D2 ag-2,D2 PAM-2,D2 antagonist
Cc1cc(C)c(S(=O)(=O)Nn2cnnc2)c(C)c1,-1.3,-3.6,0.6,9.2,31.9*
CCOC(=O)c1ccc(N2C(=O)CC(NC3CCN(C(=O)c4ccc(F)cc4)CC3)C2=O)cc1 (configuration not stated),-2.0,-13.0,0.2,0.9,-5.9
Nc1ccc2oc(-c3ccccn3)nc2c1,-3.5,0.0,0.1,50.0*,-2.5
CC(=O)Nc1nonc1-c1nc2ccccc2n1C,-0.6,-8.1,-0.6,7.7,-3.1
CCc1ccc(NC(=O)CCn2c(-c3ccc(OC)cc3)cc(C(C)=O)c2C)cc1,/,/,0.1,9.2,/
CCOc1nc(NCCC2=CCCCC2)nc(N2CCOCC2)n1,-3.3,-0.3,0.0,6.4,-15.3
O=C(c1cccs1)N1CCN=C1SCc1ccccc1F,-1.3,-4.1,33.4*,-20.5,-7.7
CCn1c2c(c(=O)n3ncc(C(=O)Nc4ccc(C(=O)OC)cc4)c13)CN(Cc1ccc(OC)cc1)CC2,/,/,-0.5,-0.4,/
On1onc2c3cc(-c4ccccc4)nc3ccc21,13.7,59.4*,0.2,0.9,-3.4
CC(C)C(=O)NC(C)C(c1cccs1)N1CCOCC1 (configuration not stated),-3.0,7.2,0.2,10.0,-13.1
O=C(/C=C/c1ccco1)Nc1sc2c(c1C(=O)O)CCC2,-1.9,-7.9,-0.6,-3.7,-5.1
O=[N+]([O-])c1ccccc1/C=C/CN1CCN(Cc2ccc3c(c2)OCO3)CC1,2.8,-77.6,2.5,-22.4,31.5*
CCn1c(=O)c([N+](=O)[O-])c(NCC(O)c2ccccc2)c2ccccc21 (configuration not stated),-3.5,-27.3,-0.5,-18.7,-10.1
Cn1c(Cn2nnc3ccccc32)nnc1SCC(N)=O,-2.7,-5.0,-3.1,33.9*,6.9
Oc1ccc(N=Cc2ccc(O)c(O)c2)cc1,?,82.6*,0.1,12.8,-18.8
O=C(NC1CCN(S(=O)(=O)c2ccccc2C(F)(F)F)CC1)c1ccco1,-1.0,1.8,-0.3,-8.3,30.3*
N#Cc1cccc(C(c2nnnn2C2CCCC2)N2CCC(Cc3ccccc3)CC2)c1 (configuration not stated),-3.6,1.1,-0.1,40.2*,1.1
CCCN1C=CC(=C/C=C(\C#N)C(=O)OCC)C=C1,/,/,34.5*,0.2,-6.2
COc1cccc(C(=O)NCCSc2c(-c3ccc(F)cc3)[nH]c3ccccc23)c1OC,/,/,0.2,10.9,/
Cc1ccc(NC(=O)/C(C#N)=C(\N)C(Cl)(Cl)Cl)nc1,-0.1,1.2,0.2,18.7,32.5*
O=C(Nc1ccc(N2CCOCC2)c(Cl)c1)c1ccc2c(c1)OCCO2,5.5,-4.4,2.3,19.0,30.5*
Cc1cc(NC(=O)c2cccs2)ncc1NC(=O)c1cccc(F)c1,-2.7,-1.7,0.0,3.2,-17.3
CC(C)(C)N(NC(=O)c1ccccc1)C(=O)c1ccc(C(=O)N(NC(=O)c2ccccc2)C(C)(C)C)cc1,3.1,-26.0,0.6,-5.1,33.0*
CC1(c2ccc(OC(F)F)cc2)NC(=O)N(CC(=O)Nc2cccc(F)c2)C1=O (configuration not stated),0.6,-3.8,33.2*,2.4,-13.8
CCN(CC)S(=O)(=O)c1cccc(C(=O)NCC2(N3CCOCC3)CCCCC2)c1,-4.0,-1.8,0.0,3.5,39.1*
SMILES,D2 ag-1,D2 PAM-1,D2 ag-2,D2 PAM-2,D2 antagonist
Cc1ccccc1NC(=O)C(=O)NCC(c1ccc2c(c1)OCO2)N1CCN(c2ccccc2)CC1 (configuration not stated),/,/,/,-18.3,/
CCSc1ccc2c(c1)N(CCCN1CCN(C)CC1)c1ccccc1S2,-5.7,-37.3,0.9,-23.4,82.6*
Cc1ccc(C2=Nc3ccccc3N(CC(=O)Nc3ccccc3F)C(=O)C2)cc1C,/,/,0.4,17.2,/
O=C(O)CC(NC(=O)C12CC3CC(CC(C3)C1)C2)c1cc([N+](=O)[O-])ccc1Cl (configuration not stated),-3.9,2.7,-1.7,9.6,72.3*
CCOc1ccccc1NC(=O)Nc1ccc2c(c1)OCO2,-5.0,-26.2,0.1,-10.1,-3.9
O=[N+]([O-])c1cccc(-c2ccc(C(=S)N3CCOCC3)o2)c1,1.4,6.4,-0.2,-1.2,61.5*
COc1ccc(NC(=S)NCC(c2cccnc2)N2CCOCC2)cc1 (configuration not stated),-0.3,-0.4,0.4,30.3*,10.0
COCCCNCCCCOc1ccc(Br)cc1Cl,-4.2,-35.7,0.6,-26.6,64.9*
CCOP(=O)(OCC)C(Nc1cccc(C(F)(F)F)c1)c1ccc(C)cc1 (configuration not stated),-2.1,-8.9,36.6*,-17.0,-10.2
c1ccc(Cn2nnnc2CN2CCN(Cc3ccc4c(c3)OCO4)CC2)cc1,0.0,-36.2,1.0,-0.9,4.1
CC(=O)c1ccc(S(=O)(=O)N(C)CC(=O)NCC2CCCCC2)cc1,0.8,-1.1,5.1,/,4.1
COc1ccc2c(c1)CCc1c-2n[nH]c1C(=O)O,1.3,1.8,0.5,-3.3,31.4*
CC1CCN(C(=O)CN2C(=O)C(=O)N(C)C2=O)c2ccccc2S1 (configuration not stated),-1.4,-3.9,1.3,-2.6,44.3*
CNc1ccc2c3c(cccc13)C(=O)N(C)C2=O,5.3,18.0,127.8*,-16.6,71.9*
COc1ccc(NC(=O)CC2SC(=O)NC2=O)cc1 (configuration not stated),-8.1,-17.6,0.1,36.5*,-12.2
O=C(Cc1ccc(NC(=O)N2CCCCc3ccccc32)cc1)NCc1ccccc1,/,/,-0.9,-4.6,/
COc1ccc(NC2=C(C(C)=O)C(c3ccc(OC)cc3)C(C(C)=O)C(C)(O)C2)cc1 (configuration not stated),4.8,-4.0,0.3,14.4,5.5
O=C(COC(=O)c1ccc(O)cc1O)Nc1ncc(Cl)cc1Cl,4.8,8.9,1.6,-1.2,31.1*
COc1ccc(CCn2c(O)c(C3=c4ccccc4=NC3=O)sc2=S)cc1OC,6.0,28.1,-0.5,7.2,10.5
CCOc1ccc(NC(=O)CSc2ncc(-c3ccc(F)cc3)n2Cc2ccco2)cc1,-2.1,-9.6,-0.3,20.7,12.4
Cc1ccc(C(=O)NCC(=O)Nc2ccc(S(=O)(=O)Nc3cc(C)nc(C)n3)cc2)cc1,-4.1,-4.1,/,/,/
COc1ccc(C(=O)NCc2nnc(SCC(=O)Nc3ccccc3)n2-c2ccccc2)cc1,/,/,-0.6,-6.2,/
Cc1cccc(S(=O)(=O)c2cn(Cc3ccccc3)c3cc(N4CCC(C)CC4)c(F)cc3c2=O)c1,/,/,-0.8,5.2,/
CN1CCN(C(=S)c2ccc(-c3cccc([N+](=O)[O-])c3)o2)CC1,-2.3,-12.4,-1.0,-0.3,-0.5
Cc1ccc(C)c(C(=O)N(Cc2nc(-c3ccc(Cl)cc3)no2)C(C)C)c1,0.1,-0.5,1.0,-0.7,39.9*
Cc1ccc(/C=N/NC(=O)CSc2nnc(-c3ccc(Cl)cc3)n2-c2ccc(Cl)cc2)o1,14.5,83.5*,0.7,-0.4,4.5
CCCCOC(=O)c1ccc(NC(=O)c2cc3c(=O)n4cccc(C)c4nc3s2)cc1,/,/,-0.7,-1.9,/

# High-throughput results (PubChem)
